40 molecules from PubChem BioAssay (NCATS) can be followed below.

Inconclusive results are not listed. Where a call stands in place of a potency, no number is given. A number with no mark means an inactive call. The source made the active and inactive calls. The call rests on the fitted dose curve; in most records, active means well fitted curve in the direction sought with a large enough effect; inconclusive means small, poorly fitted or top-dose-only effect, or another doubt; inactive means no such curve, though single readings can be large; an effect the other way counts as inactive or inconclusive. Where a SMILES comes first, the peptide text is derived from it.
Potency means the concentration at half of the fitted maximal effect.

One experiment in a line: Counterscreen qHTS for small molecule stabilizers of the endoplasmic reticulum resident proteome: GLuc-NoTag assay (AID 1508627).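 On activity change, negative = inhibition: SH-SY5Y cells given compound then 100 nM thapsigargin to empty ER calcium.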 To be noted: Gaussia luciferase NoTag secretion counterscreen, luminescence, thapsigargin 100 nM for final 4 h; series mostly up to 76.4 µM. In short, it runs like this: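 SH-SY5Y cells stably expressing constitutively secreted GLuc (no SERCaMP tag) were pre-incubated 5 h, treated with compound for 19 h, then 100 nM thapsigargin for 4 h at 37C; medium GLuc read by coelenterazine luminescence.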
Take `CN1CC[C@@]2(c3cccc(O)c3)Cc3nc4ccccc4cc3C[C@H]2C1`: the Potency result was “inactive”. In the case of `Oc1ccc2c3c1O[C@H]1c4[nH]c5ccccc5c4C[C@]4(O)[C@H](C2)N(CC2CC2)CC[C@@]314`, the Potency result is “inactive”. Take `CN1C(=O)COc2c(C(=O)N[C@@H]3CN4CCC3CC4)cc(Cl)cc21`: the Potency entry was “inactive”. On the same count and under the same terms, the same measure for `CCCCCCC[n+]1ccc(-c2cc[n+](CCCCCCC)cc2)cc1`: “inactive”. With `CN1[C@@H]2CC[C@H]1CC(OC(c1ccc(F)cc1)c1ccc(F)cc1)C2` (stereo not given in full), the Potency is 44.7 µM (active).

With `CC(C)[C@]1(O)[C@@H](OC(=O)c2ccc[nH]2)[C@@]2(O)[C@@]3(C)C[C@]4(O)O[C@@]5([C@H](O)[C@@H](C)CC[C@]35O)[C@@]2(O)C41C`, the Potency entry was “inactive”.

With `Cn1c2c(c3ccccc31)CCNCC2`, the Potency result was “inactive”. The same measure, in the same setting: the result for `C[C@H](N)Cc1c[nH]c2ccc(OCc3cccs3)cc12` reads “inactive”.

Another experiment in a line: Confirmatory qHTS for small molecule stabilizers of the endoplasmic reticulum resident proteome: Secreted ER Calcium Modulated Protein (SERCaMP) assay (AID 1508628). Further: nearly all actives have a fitted effect of over 40% in size. The settings on record: SERCaMP secreted luciferase ER calcium/proteostasis reporter; series mostly up to 76.3 µM. In short, it runs like this:
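We seeded SH-SY5Y-GLuc-SERCaMP cells, added compounds (three concentrations in the primary run, eleven up to 76.6 uM in confirmation), incubated 16 h, depleted ER calcium with thapsigargin, and read luciferase 4 h later.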
Turning to `CCC(Oc1ccc(Cl)cc1)C(=O)OC1CC2CCC(C1)N2C` (stereo not given), the Potency is 8.91 µM (active). With `Oc1ccc2c3c1O[C@H]1c4c(c5ccccc5n4Cc4ccccc4)C[C@]4(O)[C@H](C2)N(CC2CC2)CC[C@@]314`, the Potency result is “inactive”. The same measure, in the same setting: the result for `CC(C)(O)[C@H]1O[C@@H]2CC[C@]3(C)[C@@]4(C)c5[nH]c6ccccc6c5C[C@@H]4CC[C@]3(O)C2=CC1=O` reads 20 µM (active); that for `CN(C(=O)Cc1ccc(Cl)c(Cl)c1)[C@H](CN1CCCC1)c1ccccc1`, “inactive”.

Another experiment can be described thus: Cell Viability qHTS for small molecule stabilizers of the endoplasmic reticulum resident proteome (AID 1508629).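 Further: compound exposure about 46 h in total before the viability read.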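 On max response: human SH-SY5Y neuroblastoma cells carrying the GLuc-SERCaMP reporter.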 To be noted: cell viability counter-screen, 100 nM thapsigargin for final 4 h. (qHTS replaces the single test concentration by a dilution series.)
For the molecule `CN1CC[C@@]2(c3cccc(O)c3)Cc3nc4ccccc4cc3C[C@H]2C1`, the max response is -3.73%. For the molecule `CN1[C@@H]2CC[C@H]1CC(OC(c1ccc(F)cc1)c1ccc(F)cc1)C2` (stereo not given in full), the Potency is 25.1 µM (active). Take `Cn1c2c(c3ccccc31)CCNCC2`: the max response is 24.2%.

A further experiment can be described thus: Primary qHTS for small molecule stabilizers of the endoplasmic reticulum resident proteome: Secreted ER Calcium Modulated Protein (SERCaMP) assay (AID 1508630). The settings on record: SH-SY5Y GLuc-SERCaMP (Gaussia luciferase released on ER calcium loss) secretion, thapsigargin, luminescence; series mostly up to 38.4 µM. In short, it runs like this: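 GLuc-SERCaMP-expressing SH-SY5Y cells, pretreated 16 h with compound, are challenged with thapsigargin to empty ER calcium stores; after 4 h, coelenterazine is added directly to the medium and luminescence is imaged.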
With `CCCCC/C=C\C/C=C\C/C=C\CCCCCCC(=O)NCCO`, the activity change, negative = inhibition was -18.9% [at 3.88 µM]. Same read-out and setting: the same measure for `CCCCC[C@@H](/C=C/C=C\C/C=C\C/C=C\CCCC(=O)O)OO`: -17.3% [at 0.478 µM].

`O=C(O)CCC(CP(=O)(O)O)C(=O)O` (stereo not given): the Potency result is “inactive”.

Turning to `O[C@@H]1CCCN2C[C@@H](O)[C@@H](O)C12` (stereo not given in full), the Potency result was “inactive”. The same measure, in the same setting: the same measure for `CN(C(=O)Cc1ccc(Cl)c(Cl)c1)C(CN1CCCC1)c1cccc(N=C=S)c1` (stereo not given): “inactive”.

Turning to H-YGGFLRKYPK-OH, the activity change, negative = inhibition is -17% [at 3.88 µM]. On the same count and under the same terms, the same measure for `C[C@H](NC(=O)[C@@H](N)Cc1ccc(O)cc1)C(=O)N[C@@H](Cc1ccccc1)C(=O)N[C@@H](Cc1ccccc1)C(N)=O` (H-YAFF-NH2): -10.3% [at 3.88 µM]; for `CC[C@H](C)[C@H](NC(=O)[C@H](CCCN=C(N)N)NC(=O)[C@H](CCCN=C(N)N)NC(=O)[C@H](CC(C)C)NC(=O)[C@H](Cc1ccccc1)NC(=O)CNC(=O)CNC(=O)[C@@H](N)Cc1ccc(O)cc1)C(=O)O`: -13% [at 3.88 µM]. As to `Cc1[nH]c2ccc(Cl)cc2c1C1=CCNCC1`, the Potency is 35.5 µM (active). Regarding `CCCCC/C=C\C=C\[C@H](CCCCCCCC(=O)O)OO`, the activity change, negative = inhibition is -24.7% [at 0.478 µM].

For `C=C1C([C@@H](O)C[C@H](C)C2O[C@@]3(CCCCO3)CC[C@H]2C)OC2CC[C@@]3(CC[C@@H](/C=C/[C@@H](C)C4CC(C)=C[C@]5(O4)O[C@H](C[C@@](C)(O)C(=O)O)CCC5O)O3)OC2[C@@H]1O` (stereo not given in full), the activity change, negative = inhibition is -21.6% [at 1.51 µM]. With `O=C(O)C1CN(CP(=O)(O)O)CCN1` (stereo not given), the Potency result is “inactive”. On to `COc1ccc2c(c1O)-c1cc(O)cc3c1[C@@H](C2)N(C)CC3`, for which the Potency entry was “inactive”.

Consider `COc1cccc2c1C13CC[N+]4(CC5CC5)CO[C@]1(CCC(=O)C3)C4C2`, for which the Potency entry was “inactive”. On to `CC(C)C[C@H](NC(=O)[C@H](Cc1ccccc1)NC(=O)CNC(=O)[C@H](CO)NC(=O)[C@@H](N)Cc1ccc(O)cc1)C(=O)N[C@H](C(=O)O)[C@H](C)O`, for which the activity change, negative = inhibition was -28.8% [at 3.88 µM]. Turning to `CCc1cccc(CC)c1NC1=NCCN1`, the Potency result was “inactive”. As to `CC(C)[C@H](NC(=O)[C@H](CCC(=O)O)NC(=O)[C@H](Cc1ccccc1)NC(=O)[C@H](C)NC(=O)[C@@H](N)Cc1ccc(O)cc1)C(=O)N[C@H](C(=O)NCC(N)=O)C(C)C`, the activity change, negative = inhibition is -11.9% [at 3.88 µM]. Consider `CCCN(C/C=C/I)C1CCc2ccc(O)cc2C1` (stereo not given), for which the Potency entry is “inactive”.

Consider `NCCCC[C@H](NC(=O)[C@H](Cc1ccccc1)NC(=O)[C@H](CCCN=C(N)N)NC(=O)[C@@H](N)Cc1ccc(O)cc1)C(N)=O`, for which the activity change, negative = inhibition is -26.5% [at 3.88 µM]. For the molecule `CC(C)C[C@H](NC(=O)[C@H](Cc1ccccc1)NC(=O)CNC(=O)[C@H](CS)N(C(=O)[C@@H](N)Cc1ccc(O)cc1)C(C)(C)C)C(=O)N([C@H](C(=O)O)[C@H](C)O)C(C)(C)C` (HELM PEPTIDE1{Y.[CC(C)(C)N([C@@H](CS)C(=O)[*:2])[*:1]].G.F.L.[C[C@H](O)[C@@H](C(=O)O)N(C(C)(C)C)[*:1]]}$$$$V2.0), the activity change, negative = inhibition is -10.6% [at 3.88 µM].

As to `CC1OC(=O)[C@@H](C(C)C)NC(=O)C(C(C)C)OC(=O)[C@H](C(C)C)NC(=O)C(C)OC(=O)[C@@H](C(C)C)NC(=O)C(C(C)C)OC(=O)[C@H](C(C)C)NC(=O)C(C)OC(=O)[C@@H](C(C)C)NC(=O)C(C(C)C)OC(=O)[C@H](C(C)C)NC1=O` (stereo not given in full), the Potency result was “inactive”. Still for that read-out and setting: the same measure for `CN(C(=O)Cc1ccc(Cl)c(Cl)c1)[C@H](CN1CCCC1)c1ccccc1`: “inactive”; for `O=C(O)/C=C/CO`: “inactive”. Turning to `CCCCC[C@@H](/C=C/C=C\CCCCCCCC(=O)O)OO`, the activity change, negative = inhibition is -19.4% [at 0.478 µM]. As for `CC(C)[C@]1(O)[C@@H](OC(=O)c2ccc[nH]2)[C@@]2(O)[C@@]3(C)C[C@]4(O)O[C@@]5([C@H](O)[C@@H](C)CC[C@]35O)[C@@]2(O)C41C`, the Potency entry was “inactive”. `CC(N)(COP(=O)(O)Oc1ccccc1)C(=O)O` (stereo not given): the Potency entry is “inactive”. On the same count and under the same terms, the same measure for `NCC(CS(=O)(=O)O)c1ccc(Cl)cc1` (stereo not given): “inactive”. `CCCCCCCCCCCCCCCCOC[C@@H](COP(=O)([O-])OCC[N+](C)(C)C)OC(C)=O`: the activity change, negative = inhibition is -29.1% [at 3.88 µM]. `COc1cc(OC2CCN(C(C)=O)CC2)ccc1C(=O)N1CCC(N2C(=O)OCc3ccccc32)CC1`: the Potency entry is “inactive”.

Regarding `CCOc1cncc(/C=C/CCNC)c1`, the Potency entry was “inactive”.
